# Only some compounds are listed: those with a hit (about 2.4% of all), similar ones and a draw of the others.
# D2 PAM-1: positively modulates the human D2 dopamine receptor allosterically; P14416; HEK293 T-REx D2, calcium flux, EC20 dopamine potentiation; potentiation, % at 10 µM; 340,000 tested, 0.34% active;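 active = potentiation over 3 SD above the plate norm, cut at about 30% in these data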; note: 0% is about no effect
# Target sequence (P14416 whole entry, looked up): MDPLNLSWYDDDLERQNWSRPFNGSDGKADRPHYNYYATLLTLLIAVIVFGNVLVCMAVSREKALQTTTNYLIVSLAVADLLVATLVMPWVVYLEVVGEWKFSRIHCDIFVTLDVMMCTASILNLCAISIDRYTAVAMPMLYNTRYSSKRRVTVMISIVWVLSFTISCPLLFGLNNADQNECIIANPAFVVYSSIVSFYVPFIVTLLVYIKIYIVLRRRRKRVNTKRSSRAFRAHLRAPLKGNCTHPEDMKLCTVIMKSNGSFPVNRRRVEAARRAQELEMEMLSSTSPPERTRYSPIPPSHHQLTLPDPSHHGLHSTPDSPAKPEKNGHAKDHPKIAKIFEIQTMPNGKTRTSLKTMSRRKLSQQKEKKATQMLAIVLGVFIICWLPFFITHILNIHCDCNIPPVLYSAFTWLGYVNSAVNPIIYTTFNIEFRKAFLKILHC
#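 Tetracycline-induced HEK293 T-REx cells force-coupled to calcium signalling expressed D2; compounds were pin-added after a 10 s baseline, read kinetically 180 s, then an EC20 dopamine challenge followed with a further 180 s calcium read.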
# D2 PAM-2: human D2 receptor positive allosteric modulation; DiscoveRx D2 beta-arrestin cells, luminescence, 90 min; 100% = 57 uM dopamine signal; potentiation, % (test concentration not listed); 360,000 tested, 0.23% active; in the data active = potentiation above about 50%; inconclusive = mostly about 30% to 49%
#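 D2 cells co-treated with compound plus 50 nM dopamine (EC20) for 90 min at 37 deg C to detect potentiation. Beta-arrestin recruitment was read as enzyme-fragment luminescence after 1 h at ambient temperature. Full response was set by 57 uM dopamine.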
# D2 antagonist: D2 dopamine receptor (human) antagonism. HEK293 TREx D2 cells, calcium flux, dopamine EC80. inhibition, % at 10 µM. 340,000 tested, 2% active. AID 485344; in the data active = inhibition above about 30%; inactive = below that, where a call was filed; note: 0% is about no effect
#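 Dopamine at EC80 is the agonist stimulus; test compounds precede it by 180 s. Calcium flux read kinetically in a force-coupled, inducible HEK293 T-REx D2 cell line.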
# D2 ag-1: D2 dopamine receptor (human) agonism | P14416 | activation, % at 2 µM | 340,000 tested, 0.53% active | HEK293 T-REx D2 cells, calcium flux agonist mode;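 active = activation over 3 SD above normal in the single-dose calcium agonist read, cut at about 30% in these data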; note: 0% is about no effect
#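 Agonism is scored from calcium flux in a force-coupled, inducible HEK293 cell line expressing D2, read kinetically for 180 s after compound addition against dopamine controls.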
# D2 ag-2: human D2 receptor agonism in beta-arrestin assay; 360,000 tested, 0.084% active; P14416; DiscoveRx PathHunter D2 beta-arrestin, luminescence, 90 min; 100% = 57 uM dopamine signal; activation, % (no concentration beside the values); in the data active = activation above about 40%; inconclusive = between about 15% and that limit
#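 Agonist mode: compounds alone added to overnight-plated D2 PathHunter cells for 90 min at 37 C, with 57 uM final dopamine (EC100) defining full response. Beta-arrestin recruitment detected by chemiluminescent reagent, read after 1 h at ambient temperature.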
# Active calls of the source: *; ? = inconclusive; / = not tested or not shown.
SMILES,D2 PAM-1,D2 PAM-2,D2 antagonist,D2 ag-1,D2 ag-2
COc1cc(NC(=O)Cn2cnc3sc(C)c(S(=O)(=O)N4CCC(C)CC4)c3c2=O)cc(OC)c1OC,-1.9,/,/,0.1,/
COc1cc(C(=O)O/N=C2/C=CC(=O)C(C)=C2C)cc(OC)c1OC,0.0,72.0*,5.4,0.3,?
Oc1oc(-c2ccccc2)nc1C=NCc1ccncc1,4.9,-12.9,30.7*,0.8,-2.6
C/C(=N\OC(=O)c1ccccc1F)c1nccs1,40.7*,6.0,-5.6,0.2,-0.6
COc1ccc(S(N)(=O)=O)cc1-c1nnc2c3ccccc3c(C)nn12,-3.4,-0.1,30.1*,0.0,0.6
CCC(C)Nc1nc2c(c(=O)n(C)c(=O)n2C)n1Cc1cccc(C)c1 (configuration not stated),-6.7,9.6,15.4,-1.6,-1.3
Nc1ccccc1C(=O)NCc1ccc(F)cc1,3.1,-2.2,-7.1,0.4,2.2
Cc1ccc(NC(=S)c2nc3ccccc3s2)cc1,87.4*,-8.3,-1.4,0.0,-4.4
CN1CCN(C(=O)C(=O)Nc2c3c(nn2-c2ccc(F)cc2)CSC3)CC1,11.1,/,/,0.1,/
COc1cc(C2Nc3cc(C)c(C)cc3NC3=C2C(=O)CC(C)(C)C3)ccc1OC(C)=O (configuration not stated),16.9,-5.8,3.4,0.0,4.3
O=C1CN(C(=O)COc2ccc(Cl)cc2Cl)c2ccccc2N1,-3.9,2.6,30.2*,0.9,-1.6
COc1ccc(OC)c(NC(=O)C2CCN(S(=O)(=O)c3c(C)noc3C)CC2)c1,-3.5,-23.0,20.7,0.3,-2.4
O=C(Nc1nc2ccccc2[nH]1)c1ccc(OC(F)F)cc1,-7.6,-5.6,-4.4,0.4,2.4
c1ccc(N2CCN(c3ncnc4[nH]ncc34)CC2)cc1,0.8,/,/,0.0,/
CN(CC1COCCO1)C(=O)c1cc(COc2c(F)cccc2F)on1 (configuration not stated),-10.1,-10.3,-6.0,-0.5,-4.2
COc1cccc(N(C(C)=O)c2nc(C)cc(C)c2C#N)c1,/,-1.8,36.4*,1.0,-0.7
Cc1ccc(Nc2nc(N)nc(CN3CCN(C)CC3)n2)cc1,-7.8,-16.6,18.2,0.2,-1.0
Fc1ccccc1NC(=S)N1CCN(c2ccccn2)CC1,6.8,4.9,-0.4,10.8,-1.4
O=C(C[n+]1cccc(CNC(=O)c2ccc(OC(F)F)cc2)c1)Nc1cccc(C(F)(F)F)c1,-27.8,-50.7,44.8*,-0.8,-3.7
N#Cc1c(-c2ccccc2)cc(-c2ccccc2)nc1SCC(O)CS(=O)(=O)Cc1ccc(Cl)cc1 (configuration not stated),-3.3,/,/,0.8,/
O=C(CSc1nnc(-c2ccccn2)n1Cc1ccccc1)Nc1ccc2c(c1)OCO2,32.2*,-22.4,14.6,0.0,-1.4
COc1ccc(Cl)cc1NC(=O)CSc1nnc(C2CC2)n1N,31.4*,-7.6,-9.5,0.0,-1.8
COc1ccc(CNC(=O)C(=O)NCC(c2cccs2)S(=O)(=O)c2cccs2)cc1 (configuration not stated),/,/,/,0.2,/
CCOC(=O)N1CCN(C(=O)c2ccc(NS(=O)(=O)c3ccc(F)cc3)cc2)CC1,-3.7,?,28.8,-1.2,2.0
O=C(Nc1cccc(C(F)(F)F)c1)c1cc2ncc(Br)cn2n1,-24.6,-4.7,52.9*,0.6,-1.5
SMILES,D2 PAM-1,D2 PAM-2,D2 antagonist,D2 ag-1,D2 ag-2
COc1ccc2[nH]cc(C(O)CN3CCN(c4ccccc4F)CC3)c2c1 (configuration not stated),-12.8,-16.0,33.3*,12.9,-3.1
O=C(CSc1nnc(-c2ccco2)n1-c1ccccc1)N1CCN(C(=O)c2ccco2)CC1,/,1.3,65.1*,2.3,-1.7
Cc1cc(C)n(-c2nc3ccccc3nc2Nc2ccc(Cl)c(C(=O)OC(C)C)c2)n1,2.0,/,/,0.6,/
COc1ccc(NC(=O)c2ccc(NC(=O)CN3CCN(c4ccc(O)cc4)CC3)cc2)cc1,/,22.9,/,/,124.3*
C=CCNCCOc1ccc(C)cc1[N+](=O)[O-],-30.8,-7.6,45.8*,0.1,-3.6
CCOC(=O)c1c(NC(=O)COc2cccc(C(F)(F)F)c2)sc2c1CCC(C)C2 (configuration not stated),-3.8,/,/,-1.2,/
CSc1oc(-c2ccco2)nc1S(=O)(=O)c1ccccc1,-6.5,-4.1,3.6,0.4,-3.7
N#Cc1ccccc1CSc1nnc2ccc3ccccc3n12,3.8,/,/,-0.9,/
CCCCN(CC)CCNC(=O)c1cc2c(=O)n(CC)c3ccccc3c2s1,8.3,-18.5,35.7*,-3.1,-1.9
